A selection: hits, their analogues and other compounds. The true share with any hit is near 7.4%.
NPC1 prom act: NPC1 promoter activation; AID 485313; Potency, µM (series often up to 9.22 µM), for the others: at the top dose activation, actives largely listed as activators; actives 2.4% (n = 320,000); Huh7 NPC1 promoter luciferase reporter, 24 h; note: % of control where 0% means no effect; nearly all actives have a fitted effect of over 60% in size
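In 1536-well qHTS, Huh7 cells harboring an NPC1 promoter–luciferase construct received compound for 24 h; activation was quantified by luminescence following luciferase reagent addition.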
SMN2 splice up: increases expression of the SMN2 splice variant | AID 1458 | HEK293 SMN2-luciferase splicing reporter, luminescence, 30-36 h | actives 2.8% (n = 210,000) | Potency, µM (highest dose often 46.1 µM), without a hit: top-dose activity change, positive = activation, usual class: activators; note: % of control where 0% means no effect; nearly all actives have a fitted effect of over 55% in size
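HEK293 cells carry an SMN2 minigene-luciferase reporter in which exon 7 inclusion puts luciferase in frame. Cells were seeded at 2000 cells/well, attached for 10-12 hours, then exposed to compounds for 30-36 hours at 37C before ONE-Glo luminescence.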
FLuc counter: firefly luciferase modulation, counter-screen for miR-21 project | P08659 | purified FLuc, Km substrates, luminescence inhibition | Potency, µM (highest dose often 57.5 µM), without a hit: top-dose activity change, negative = inhibition, hits mostly inhibitors | actives 6.9% (n = 360,000);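 note: plate controls were vehicle for no effect and reference inhibitor for full effect; nearly all actives have a fitted effect of over 55% in size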
Target sequence (P08659 whole entry, looked up): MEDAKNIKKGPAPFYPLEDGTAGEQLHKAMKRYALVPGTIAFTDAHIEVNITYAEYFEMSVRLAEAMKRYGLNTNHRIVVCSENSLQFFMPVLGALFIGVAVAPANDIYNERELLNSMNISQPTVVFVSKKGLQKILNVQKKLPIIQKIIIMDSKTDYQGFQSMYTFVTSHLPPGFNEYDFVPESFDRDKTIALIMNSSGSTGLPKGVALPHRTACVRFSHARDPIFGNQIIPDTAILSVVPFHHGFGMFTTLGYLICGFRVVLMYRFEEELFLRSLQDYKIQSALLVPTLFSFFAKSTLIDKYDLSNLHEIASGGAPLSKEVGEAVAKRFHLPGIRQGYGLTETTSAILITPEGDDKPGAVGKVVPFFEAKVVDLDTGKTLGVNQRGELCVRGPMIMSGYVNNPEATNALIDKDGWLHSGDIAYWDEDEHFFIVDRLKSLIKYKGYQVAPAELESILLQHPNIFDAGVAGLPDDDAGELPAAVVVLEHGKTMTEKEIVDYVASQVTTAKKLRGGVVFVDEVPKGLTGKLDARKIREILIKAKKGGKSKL
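Purified P. pyralis luciferase (10nM final) with 10uM D-luciferin and 10uM ATP (Km levels) in 50mM Tris acetate pH 7.5, 10mM Mg acetate, 0.01% Tween-20, 0.05% BSA; qHTS 6-point titration, ~60 µM downward; luminescence read.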
ELG1 genotox: induces genotoxicity in HEK293T cells with luciferase-tagged ELG1 | HEK293T ELG1-luciferase reporter, luminescence, 16 h | Potency, µM (titrated, usually from 46 µM), inactives show top-dose activity change, positive = activation, most hits filed as activators | actives 1.3% (n = 330,000); note: % of control where 0% means no effect; nearly all actives have a fitted effect of over 60% in size
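Step 1: seed 2,000 HEK293T ELG1-luciferase cells per well. Step 2: add compound or DMSO, incubate 16 hr at 37 °C. Step 3: ONE-Glo, 30 min at room temperature, read luminescence.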
Rab9 promoter act: Rab9 promoter activation; actives 2.8% (n = 320,000); Potency, µM (highest dose often 9.22 µM), inactives show top-dose activation, negative = inhibition, usual class: activators; Huh7 Rab9 promoter-luciferase reporter, luminescence, 24 h; note: % of control where 0% means no effect; nearly all actives have a fitted effect of over 60% in size
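Measured in stably transfected Huh7 cells bearing a Rab9 promoter–luciferase construct: 24 h compound treatment at 37 °C, followed by luminescence detection.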
Starred values were filed as active, the others as inactive; u = inconclusive; x = not tested or not shown; [ ] = another dose, or the depositor's remark. Calls come from the whole dose curve; as a rule, active = well fitted curve in the direction sought with a large enough effect; inconclusive = small, poorly fitted or top-dose-only effect, or another doubt; inactive = no such curve, though single readings can be large; an effect the other way counts as inactive or inconclusive. Potency is the fitted concentration of half-maximal effect.

SMILES	NPC1 prom act	SMN2 splice up	FLuc counter	ELG1 genotox	Rab9 promoter act
CC(=O)c1c(C)[nH]c(C(=O)Nc2cc(C)ccc2C)c1C	5%	-13%	-2%	-1%	2%
Cc1nn(-c2ccc(Cl)c(Cl)c2)c(=O)c2ccccc12	26%	-4%	-19%	4%	19%
O=C(CN1CCCC1)Nc1ccc(NC(=O)Nc2ccccc2Cl)cc1	16%	19%	21µM*	u	19%
Cc1ccc(-c2cc(C(=O)N/N=C/C=C/c3ccccc3)n[nH]2)s1	-3%	-30%	9.5µM*	-2%	-2%
Nc1ccc(OCCc2ccccc2)cc1	u	x	-12%	17%	u
O=C(N/N=C/c1cccnc1)c1ccc(F)cc1	27%	x	13µM*	14%	u
COc1ccc(C(=O)Nc2nnc(-c3ccccc3)s2)cc1	0.79µM*	x	-12%	18µM*	1.3µM*
COc1ccccc1N1CCN(/N=C/c2ccc(O)c(O)c2)CC1	-28%	u	u	u	-21%
Cc1ccc(-n2[nH]c(=O)c3cccnc32)cc1	7%	4%	-15%	3%	8%
COc1ccc2oc(=O)c(-c3nc(-c4cccs4)no3)cc2c1	x	x	1%	x	x
Cc1ccc(NC(=O)C(=S)NCc2ccco2)cc1	u	17%	6µM*	u	2.8µM*
COC(=O)c1ccc(OCC2c3cc(OC)c(OC)cc3CCN2C(=O)c2ccc(F)cc2)cc1 (stereo unspecified)	x	x	4%	x	x
CC(Cl)c1cc(-c2ncc(C(F)(F)F)cc2Cl)no1 (stereo unspecified)	-2%	7%	u	7%	2%
O=C(Nc1ccccc1N1CCOCC1)c1ccc2ccccc2c1	8%	x	11µM*	-4%	3%
CCOc1ccc2nc(NC(=O)c3nc(SCc4ccc(C)cc4)ncc3Cl)sc2c1	x	3%	0%	x	x
Cc1cccc(-n2ncc3c(NC(C)C)ncnc32)c1	3.2µM*	3.5µM*	2.4µM*	2.6µM*	0.89µM*
CC(=O)Nc1ccc(Nc2nc(C)nc3c2oc2ccccc23)cc1	-1%	x	-15%	-11%	-2%
O=C(Nc1nc2c(s1)CCCC2)C1COc2ccccc2O1 (stereo unspecified)	0.56µM*	0.5µM*	0.76µM*	0.58µM*	0.32µM*
N#Cc1c(/N=C/c2ccc(-c3ccccc3C(=O)O)o2)sc2c1CCCC2	1.8µM*	x	0.76µM*	15µM*	0.71µM*
COc1ccc(-c2csc(NC3CCCCC3)n2)c(OC)c1	20%	x	24µM*	u	23%
C/C(=N\Nc1cccc(C(=O)O)c1)c1cc2ccccc2o1	u	11µM*	11µM*	u	2.2µM*
Cc1ccc2nc(NC(=O)CSc3cc(C)[nH]c(=O)n3)sc2c1	x	x	-22%	x	x
O=C(NC1CCCCCC1)c1cc2ccccc2oc1=O	3.2µM*	x	2.7µM*	13%	2%
O=C(Nc1ccc(F)c(Cl)c1)c1cc(S(=O)(=O)N2CCc3ccccc3C2)ccc1F	x	x	-2%	x	x
Cn1c(=NC(=O)CS(=O)(=O)c2ccccc2)sc2ccccc21	u	x	2%	12%	u
SMILES	NPC1 prom act	SMN2 splice up	FLuc counter	ELG1 genotox	Rab9 promoter act
COc1ccc(-c2nc(CCl)cs2)cc1OC	-2%	-5%	u	22%	12%
CCOc1ccc(CCNC(=O)Cc2ccc(NC(=O)N3CCSc4ncccc43)cc2)cc1	x	x	2%	x	x
COc1ccc(S(=O)(=O)CCC(=O)NCCc2ccc(C)cc2)cc1	-1%	5%	2%	1%	-3%
O=C(CCNS(=O)(=O)c1cccc2nonc12)Nc1ccc(F)cc1	x	0%	1%	x	x
O=C(Nc1ccc2c(c1)CCC2)c1c(F)cccc1Cl	1.6µM*	14µM*	9.5µM*	9.2µM*	1.3µM*
Cc1ccc(CNC(=O)Nc2ccccc2)n1C	17%	x	19µM*	8%	26%
CCN1CCN(Cc2ccc(NC(=O)Nc3ccccc3OC)cc2)CC1	u	x	11µM*	18µM*	u
CCS(=O)(=O)c1ccccc1C(=O)Nc1ccc(-c2nc3ccccc3s2)cc1	x	x	9.5µM*	x	x
O=C(c1cc2c(=O)oc3ccccc3c2s1)N1CCN(c2cccc(Cl)c2)CC1	x	6%	-2%	x	x
CCCCN(CC)CCNC(=O)CCC(=O)Nc1ccc2nc(N3CCN(C)CC3)cc(C)c2c1	8%	-11%	-4%	6%	-3%
O=C(/C=C/c1cccc(F)c1)Nc1cc(S(=O)(=O)N2CCOCC2)ccc1Cl	x	x	x	-7%	x
CC(=O)NCCNC(=O)c1ccc(CSc2ccc(Cl)cc2)cc1	2.8µM*	13µM*	u	u	2.8µM*
COc1ccc(Cl)cc1NC(=O)Cn1c(=O)n(Cc2ccc(F)cc2)c(=O)c2cccnc21	x	-12%	-8%	x	x
CCNc1nnc(-c2ccc(C)cc2)o1	3.5µM*	24%	15µM*	u	4µM*
O=C(NCc1ccc(Cl)cc1)c1cnc2sc(N3CCCC3)nn2c1=O	x	x	2%	x	x
Cc1ccccc1-c1noc(-c2cc(C(C)C)[nH]n2)n1	x	x	11µM*	x	x
CCn1c(=NC(=O)c2ccc(S(=O)(=O)N3CCCC3)cc2)sc2cc(Br)ccc21	x	7%	-4%	x	x
COc1cc(OC)cc(-c2nnc(SCC(=O)Nc3cccc(C(=O)O)c3)s2)c1	4%	8%	15µM*	-3%	15%
Cc1cc(=O)oc(C)c1C(=O)OCC(=O)c1ccc(Cl)cc1	18%	-14%	12µM*	5%	27%
Cc1cccc(NC(=O)c2c(N)sc3c2CCC(C)C3)c1 (stereo unspecified)	x	17%	u	x	x
CCc1ccc(N=C2NC(=O)/C(=C/c3ccc(OCC(=O)O)cc3)S2)cc1	2%	x	6µM*	-1%	-11%
CC[n+]1ccccc1/C=C/c1ccc(N(C)C)cc1	-40%	-54%	-10%	-2%	-34%
C/C(CC(=O)N1CCN(C=O)CC1)=N\NC(=O)c1cc2ccccc2cc1O	-3%	16%	21µM*	0%	-5%
CCC(C)C(NC(=O)c1ccccc1NC(=O)c1ccccc1)C(=O)O (stereo unspecified)	-2%	x	3%	-2%	0%
O=S(=O)(Nc1cccc(-c2ccc(N3CCCC3)nn2)c1)c1ccccc1C(F)(F)F	x	x	17µM*	x	x
SMILES	NPC1 prom act	SMN2 splice up	FLuc counter	ELG1 genotox	Rab9 promoter act
Cc1ccc(NC(=O)CCc2c(C)nn(-c3ccc(N4CCCCC4)nn3)c2C)cc1C	u	x	12µM*	12%[9.26 µM]	u
CCOc1c(Cl)cc(C(=O)Nc2ccccc2C(=O)O)cc1Cl	25%	u	19µM*	1%	u
CCc1cc(C(=O)c2ccc(OC)cc2)c(N)s1	-6%	x	-2%	1%	-1%
O=c1c2ccccc2nc(-c2ccc(Br)cc2)n1Cc1ccccc1	2%	-9%	-1%	-9%	0%
CC(/C=N/NC(=O)c1ccccn1)=C\c1ccco1	1.4µM*	x	3.8µM*	u	1.4µM*
Cc1ccccc1-c1ncnn1-c1sc2c(c1C#N)CCCCC2	x	-9%	0.34µM*	x	x
